± gives the standard deviation of the averaged measurements. Whole data set: some 25,000 sequences, median “ln(normalized median fluorescence intensity)” near 8.6, cut for the highest 2% near 10. For the sample, the highest values were picked, then their nearest neighbours and some sequences at random.
system: PfAP2-EXP AP2 domain (GST-tagged); experiment: gcPBM binding intensity (ln(normalized median fluorescence intensity)); higher = stronger DNA binding
Procedure, shortened: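 Binding intensity values are the highest Masliner-normalised natural-log median intensity among replicate spots of either probe orientation. The binding step lasted 1 h in 1× PBS with 1% milk, 0.2 mg/ml BSA, 0.5% salmon testes DNA and 0.03% Triton X-100, using GST-tagged P. falciparum DNA-binding domains expressed in E. coli on an Agilent 4 × 180k array of primer-extended double-stranded 36-bp intergenic genomic probes plus negative controls. Alexa488 anti-GST antibody and a 488 nm scan detected bound protein.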

Row | Sequence | gcPBM binding intensity (ln)
1 | TAATAAATAGGACACACACACATATATATATATTAT [CACACA_site4891] | 8.87 ± 0.52
2 | AATATAACTTAGAATTGTACATAAAAAAAAATATAT [XGTACX_site3313] | 8.68 ± 0.35
3 | GGCATACACAGACACACACACACACCCACATATATA [CACACA_site591] | 8.79 ± 0.4
4 | AAAAATATAATATAATGTACACAAAAAAAAAAAATC [XGTACX_site1427] | 8.73 ± 0.49
5 | TTTTTTATTCCATAATATAATATGTTTTGAAATTTG [GTGCAC_negctrl_site440] | 8.27 ± 0.33
6 | TAACATATTTTTAATACACACTTAAAAAAGTACTTA [CACACA_site4875] | 8.31 ± 0.34
7 | CAGACATATTAAAAGAGTACATATATATATATATAT [XGTACX_site1158] | 10.3 ± 0.28
8 | ATAGATATACATATCACACATATATATATATATATA [CACACA_site4985] | 10.2 ± 0.23
9 | ATAAAATTTTATATGGGTACATAATATAATATATAT [XGTACX_site8160] | 8.84 ± 0.41
10 | ATTTTTTTGTTAATTTGTACATAAAATTTTATTTTA [XGTACX_site7007] | 8.72 ± 0.42
11 | TTGGCATACAGACACACACACACACCCCCACATATA [CACACA_site590] | 9.43 ± 0.61
12 | AATTGCATAATATATTCACACATTTTTAAGTGATAC [CACACA_site5679] | 8.38 ± 0.35
13 | TGCATTTTCCTATTTGCATGCAATTAAAATATAGAA [TGCATGCA_site862] | 10.2 ± 0.24
14 | AAATATTAAATGGAAAACAAATATATATATCTTAAT [XGTACX_negctrl_site383] | 8.56 ± 0.38
15 | TGTAGTCTGGAGAAACGTACACAGTATCTGGTAACA [XGTACX_site4938] | 8.34 ± 0.36
16 | AGTATACACAGACACACACACACATATATATATATA [CACACA_site8510] | 10.2 ± 0.23
17 | ATGTATGTGTATATATGTACATAATATATATCTTTT [XGTACX_site8666] | 8.65 ± 0.32
18 | ATAAAAAATTTAAGTATTTTTTACAAACCTATAAAT [GTGCAC_negctrl_site51] | 8.18 ± 0.38
19 | GGGAGGATATTACACAGTACCCAGAAAATCTACGGA [XGTACX_site2551] | 8.8 ± 0.43
20 | AAAACATCAAAAATGTGTACATATATATATATATAT [XGTACX_site8884] | 10.3 ± 0.21
21 | ATATATATATATATATGTACATAAATATTTTAAAAT [XGTACX_site4980] | 10.3 ± 0.4
22 | TTACTACTATATTATACACACATATATTTATTTATA [CACACA_site7274] | 8.7 ± 0.4
23 | TGTAGTCTGGAGAAAAGTACATAGTATCTGGTAACC [XGTACX_site2025] | 8.62 ± 0.38
24 | AAAAATAAAAAAATGACACACATATATATATATATA [CACACA_site2307] | 10 ± 0.53
25 | TATTTATTGTGATACTTATATTATTTTATGATTAAA [CACACA_negctrl_site901] | 8.27 ± 0.37
26 | AATAAAATACAAAAATGTACAAATATAATATACATA [XGTACX_site279] | 8.34 ± 0.28
27 | TATAAGCAAAAACACACACACATATATATATATATA [CACACA_site3804] | 10.3 ± 0.28

Row | Sequence | gcPBM binding intensity (ln)
28 | ACTATAAATATATACACATGCGCACACACAAGTGGG [TGCATGCA_site432] | 8.77 ± 0.39
29 | TGTCATTTAATTTTTTGTACGAAAAAAACATATAAA [XGTACX_site4952] | 8.6 ± 0.24
30 | TAAATACATAAATACACACACATATATTATATATAT [CACACA_site4310] | 8.62 ± 0.14
31 | ATAATCATAAAATAAACACACATATATAAATATATT [CACACA_site276] | 8.27 ± 0.47
32 | ATTGCGTGATAATAATGTACAAAAAGTAATTTATAT [XGTACX_site8339] | 8.48 ± 0.45
33 | TTTTGATATATGAATATTAAGTTATATAATATTTTA [TGCATGCA_negctrl_site39] | 7.92 ± 0.28
34 | ATTTTTTTATAAGAAAATTTCTAACGTTAAAAAAAA [CACACA_negctrl_site1367] | 8.38 ± 0.59
35 | ATAAAAAAATCAGACACACACACGTAAACACATACA [CACACA_site5529] | 8.76 ± 0.57
36 | ATATATATATATATATGTACATATGTTTGTTTCCGC [XGTACX_site5167] | 10.3 ± 0.21
37 | AGAATATTTATATGATGTACTTATATATATATATAT [XGTACX_site3021] | 9.97 ± 0.47
38 | ATAAATATAAATATATGTACATATATATATATATAT [XGTACX_site7433] | 10.2 ± 0.15
39 | ATAAATATATATATCACACATATATAATTATATATA [CACACA_site4787] | 8.46 ± 0.3
40 | TATAAATAAAAACACACACACACATATATATATATA [CACACA_site2268] | 9.99 ± 0.39
41 | TATAAATATATATATACACACACATACACAAAAAAA [CACACA_site9191] | 8.96 ± 0.54
42 | TTTCAAAAATGAGTTACACACACACCGATATATATA [CACACA_site5263] | 8.79 ± 0.61
43 | TTTCTTATATTATATAAATATATAGATGTTAATGGT [CACACA_negctrl_site706] | 8.38 ± 0.47
44 | TACATTCTAATAATTGCACACTGGTTATTAAAAGGA [CACACA_site1614] | 8.4 ± 0.29
45 | AAAATTGTTATTTTATGTACTTATATTTATTTATTT [XGTACX_site3478] | 8.53 ± 0.27
46 | TTTTTTTTTTTCGGGGGTACTAATATATTATTAATA [XGTACX_site7809] | 10.4 ± 0.34
47 | TATATTTATAGGTACACACACACATATAAATAAATA [CACACA_site6345] | 8.65 ± 0.37
48 | GATCTTTAAATTTATTGTACATAAATGTATATGTTA [XGTACX_site1107] | 8.59 ± 0.45
49 | GTAAGAAACGGACACACACACATATATATATATATA [CACACA_site4593] | 10.2 ± 0.23
50 | GTTTGATAACACCTACAAACTCTTTTTTTTTTTTTT [CACACA_negctrl_site1134] | 8.41 ± 0.53
51 | ATATATATATGTTTGTGTACTTATGATATCATATAA [XGTACX_site3276] | 9.66 ± 0.099
52 | AATATATATATTAAATGTACATTACATAATTATATA [XGTACX_site3450] | 8.54 ± 0.43
53 | TGTTAATTAAAGGACTGTACACTAATAATTCTATAA [XGTACX_site5195] | 8.5 ± 0.34

Reference: the supplement of paper PMC11417369
